SMARCA2 act – SMARCA2 function activation, primary screen | MG213 cells, MMTV-luciferase reporter, dexamethasone, overnight | 370,000 compounds, 1% hits | AID 652017 | activation, % at 9.1 µM; in the data active = activation above about 7.8%;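 also: 0% = vehicle wells and 100% = reference activator wells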
DAX1 StAR inh – DAX1 (NR0B1) inhibition, primary screen. HEK293T StAR-luciferase reporter, SF-1/DAX-1 repression relief. inhibition, % at 6.8 µM. 370,000 compounds, 1.1% hits;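 active = inhibition above the mean over all tested compounds plus 3 SD, cut at about 3.6% in these data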;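 also: 0% = DAX-1 cells with DMSO and 100% = cells lacking DAX-1 with DMSO; higher inhibition means more luminescence from relief of DAX-1 repression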
ssDAF-12 act – activates DAF-12 receptor from parasite S. stercoralis; HEK293 ssDAF-12/GRIP1 lit1-tk-luc reporter, luminescence; % of 3 µM dafachronic acid response; activation, % at 6.8 µM; 370,000 compounds, 1% hits;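 active = activation above the mean over all tested compounds plus 3 SD, cut at about 0.9% in these data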;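 also: 0% = DMSO-only wells and 100% = 3 µM delta7-dafachronic acid wells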
hcDAF-12 act – activators of H. contortus DAF-12 nuclear receptor | HEK293 hcDAF-12 lit1-tk-luc reporter, luminescence; 0% DMSO, 100% Δ7-dafachronic acid | activation, % at 6.8 µM | 370,000 compounds, 1.4% hits;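 active = activation above the mean of all tested compounds plus 3 SD, cut at about 5.5% in these data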;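 also: 100% = response to 3 µM Δ7-dafachronic acid high control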
hgDAF-12 ag – hgDAF-12 agonism, primary luciferase screen; HEK293 GAL4-hgDAF12 UAS-luciferase reporter, agonist luminescence; normalized to butyrate control; activation, % at 6.8 µM; 370,000 compounds, 1.8% hits; AID 687014;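 active = activation above a cutoff set at the mean of all screened compounds plus 3 SD, cut at about 10% in these data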;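 also: 0% = DMSO wells and 100% = sodium butyrate wells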
DAX1 conf – confirmation of human DAX1 (NR0B1) inhibitors; shares compounds with DAX1 StAR inh; HEK293T StAR-promoter luciferase reporter, SF-1/DAX-1 repression; inhibition, % at 6.8 µM; 2,400 compounds, 87% hits; AID 652134;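 active = inhibition above the average of every tested compound plus 3 SD, cut at about 3.8% in these data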;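 also: 0% = DAX-1 cells with DMSO and 100% = no DAX-1 control cells with DMSO; active compounds raise luminescence by relieving repression of the StAR reporter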
Target sequence (P51843 whole entry, looked up): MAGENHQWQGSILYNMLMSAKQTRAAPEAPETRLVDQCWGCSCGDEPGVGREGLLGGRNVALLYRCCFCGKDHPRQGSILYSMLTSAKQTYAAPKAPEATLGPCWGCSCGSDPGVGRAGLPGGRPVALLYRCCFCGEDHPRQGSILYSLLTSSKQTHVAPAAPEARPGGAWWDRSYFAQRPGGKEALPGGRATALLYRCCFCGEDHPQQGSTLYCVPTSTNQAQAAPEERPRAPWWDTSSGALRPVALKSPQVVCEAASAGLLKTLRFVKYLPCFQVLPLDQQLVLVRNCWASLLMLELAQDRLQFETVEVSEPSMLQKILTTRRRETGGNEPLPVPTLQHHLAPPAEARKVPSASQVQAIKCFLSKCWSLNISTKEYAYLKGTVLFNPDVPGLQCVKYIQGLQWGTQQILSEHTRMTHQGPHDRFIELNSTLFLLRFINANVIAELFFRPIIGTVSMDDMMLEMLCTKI
SF1 mutant ctr – nonselective inhibitor or artifact in SF-1 mutant DAX1 counter-screen | shares compounds with DAX1 StAR inh | inhibition, % at 6.8 µM | 2,400 compounds, 78% hits | HEK293 StAR-luciferase, SF-1 AF2 mutant, luminescence;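 active = inhibition above the mean of all tested compounds plus 3 SD, cut at about 3% in these data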;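 also: 0% = DAX-1 transfected cells with DMSO and 100% = cells without DAX-1 with DMSO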
SMARCA2 conf – SMARCA2 activation, confirmation screen | shares compounds with SMARCA2 act | activation, % at 9.1 µM | MG213 cells, MMTV-luciferase with dexamethasone, luminescence, overnight; MG213 cells expressing E1A, Rb sequestered; DMSO wells 0%, reference activator 100% | AID 652260 | 3,500 compounds, 30% hits;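 active = activation above its plate's cutoff, the mean activation of tested wells plus 3 SD, cut at about 7.9% in these data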
GAL4-VP16 Luc – GAL4-VP16 reporter activation counter-screen | shares compounds with SMARCA2 act | HEK293 GAL4-VP16 pG5luc reporter, luciferase luminescence; scaled: DMSO wells 0%, SAHA wells 100% | activation, % at 9.1 µM | 3,500 compounds, 41% hits;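 active = activation above the solvent-only control well mean plus 3 SD, averaged across control plates, cut at about 5.2% in these data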
LXR ag – counter-screen for hcDAF-12 agonists: agonists of human LXR-beta. shares compounds with hcDAF-12 act. 3,400 tested, under 10 active. AID 743027. HEK293 Gal4-LXR tk-luc reporter, luminescence, 24 h; normalized: DMSO 0%, positive control 100%. activation, % at 6.8 µM;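 active = mean percent activation of the reporter above a cutoff set as the average over tested compounds plus their standard deviation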
hcDAF12 ag – confirmation of H. contortus DAF-12 agonists; 3,400 compounds, 61% hits; AID 743032; HEK293 hcDAF-12 lit1-tk-luc reporter, luminescence; % of Δ7-dafachronic acid response; activation, % at 6.8 µM; shares compounds with hcDAF-12 act;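 active = mean activation across triplicate tests above the threshold derived from the earlier primary screen, cut at about 5.5% in these data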;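 also: 0% = DMSO only wells and 100% = 3 µM Δ7-dafachronic acid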
hgDAF12 conf – confirmation of H. glycines DAF-12 agonists; 3,300 compounds, 80% hits; activation, % at 6.8 µM; shares compounds with hgDAF-12 ag; HEK293 GAL4-hgDAF12 luciferase reporter, agonist mode; percent of butyrate response;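 active = mean activation over triplicate wells above the hit cutoff derived from the earlier primary screen, cut at about 11% in these data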;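 also: 0% = DMSO low control and 100% = 2 mM sodium butyrate high control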
LXR ag 2 – activates human LXR-beta, counter-screen for DAF-12 agonists; shares compounds with hgDAF-12 ag; HEK293 Gal4-LXR luciferase reporter, 24 h; activation, % at 6.8 µM; 3,300 tested, under 10 active; AID 743051;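 active = mean activation of the triplicate above a set limit carried over from the primary screen, none filed active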
Numbers without * were called inactive; / = no result given. Compounds with a hit are over-represented: about 4.2% of the library has one in this group of screens.

SMILES | SMARCA2 act | DAX1 StAR inh | ssDAF-12 act | hcDAF-12 act | hgDAF-12 ag | DAX1 conf | SF1 mutant ctr | hgDAF12 conf | LXR ag 2 | others
COc1ccc(/C=N/Nc2nc3ccccc3o2)cc1O | -1 | 5.5* | 1 | 12* | 15* | 5.4* | 2 | 7 | 1 | LXR ag=1;hcDAF12 ag=6.6*
CC(=O)c1sc(NC(=O)c2ccccc2F)nc1C | 0 | 5.4* | 0 | 5 | 14* | 13* | 6.4* | 14* | 1
CC(=O)Oc1ccc(C(=O)NCCc2ccccc2)cc1 | 3 | 7.2* | 1 | 4 | 15* | 12* | 5.3* | 14* | 1
O/C(=C\c1ccc2ccccc2n1)c1ccc(O)cc1O | 0 | 5.3* | 1.4* | 8.9* | 24* | 16* | 7.1* | 22* | 1 | LXR ag=2;hcDAF12 ag=10*
O=C(N/N=C/c1cccc([N+](=O)[O-])c1)c1cccs1 | 1 | 1 | -1 | 2 | 10 | / | / | / | /
Cc1cccc(CC(C)NC(=O)c2cc(COc3ccc(C)c(C)c3)on2)n1 (stereo unspecified) | 0 | 0 | -2 | 2 | 5 | / | / | / | /
Cc1cccc(-c2nc3cc(NC(=O)C4CCCO4)ccc3o2)c1 (stereo unspecified) | 1 | 6.8* | 0.9* | 8.7* | 14* | 15* | 5.4* | 12* | 1 | LXR ag=2;hcDAF12 ag=7.8*
C[C@@H]1N[C@H]2N(C1=O)c1ccccc1[C@@]21C[C@@H]2C(=O)N[C@](C)(O1)c1nc3ccccc3c(=O)n12 | -1 | -1 | -1 | -3 | -3 | / | / | / | /
Cc1ccc(NC(=O)c2nnn(-c3cc(C)cc(C)c3)c2N)cc1 | 2 | 1 | 0 | -2 | 5 | / | / | / | /
O=c1[nH]c(=O)n(C2CC(O)C(CO)O2)cc1I (stereo unspecified) | -5 | 13* | -1 | 4 | 15* | 23* | 9.3* | 16* | 0
COCCCNC(=O)C[C@@H]1C[C@@]2(C(=O)OC)CCCCC=C2N(CCC2=CCCCC2)C1=O | -1 | -1 | -2 | -2 | 1 | / | / | / | /
COc1ccc(CNC(=O)Nc2ccc3c(c2)c(=O)n(C)n3Cc2cc(C)cc(C)c2)cc1 | 0 | 0 | -2 | -2 | 2 | / | / | / | /
COc1ccc(C(=O)OCCN(C)C2CN(Cc3cn(Cc4ccccc4Cl)nn3)S(=O)(=O)C2)cc1OC (stereo unspecified) | -1 | -2 | -1 | 0 | -1 | / | / | / | /
C/C(=N/NC(=O)c1ccccn1)c1ccco1 | 3 | 5.5* | 1 | 3 | 13* | 8.1* | 4.0* | 13* | 1
Cc1ccc(NC(=O)c2ccccn2)c(Br)c1 | 4 | 8.5* | 3.1* | 9.9* | 19* | 15* | 12* | 18* | 1 | LXR ag=1;hcDAF12 ag=7.9*
Cn1ccc2c(-c3cncc4ccccc34)cc3c(c21)C1CCC3O1 (stereo unspecified) | 0 | 1 | 0 | -1 | -2 | / | / | / | /
CC(=NNC(=O)c1cccs1)c1ccc2c(c1)OCCO2 | 5 | 7.2* | 1 | 5 | 17* | 7.8* | 2.9* | 13* | 1
CC(=O)Nc1ccc2oc(-c3ccccc3)nc2c1 | 3 | 5.6* | 1 | 2 | 15* | 12* | 8.8* | 15* | 1
O=C(NCc1ccco1)C1CCCN(S(=O)(=O)c2ccccc2F)C1 (stereo unspecified) | -2 | 0 | -1 | -3 | -1 | / | / | / | /
c1ccc(-c2nc(-c3nccc4ccccc34)oc2-c2ccccc2)cc1 | 4 | 4.8* | 3.0* | 15* | 18* | 4.8* | 2 | 19* | 1 | LXR ag=1;hcDAF12 ag=5.7*
COC(=O)C1=C(C)N(Cc2ccccc2C(F)(F)F)C(=NCc2ccc(OC)cc2)NC1c1ccc(Cl)cc1 (stereo unspecified) | -3 | -1 | -1 | 1 | 3 | / | / | / | /
CC(C)(C)N1C(=O)c2ccccc2NC(=O)C1C(=O)Nc1ccc(N2CCOCC2)cc1 (stereo unspecified) | -1 | 2 | -1 | 1 | 3 | / | / | / | /
COc1ccc2cc(-c3cn(C(=O)N(c4ccccc4)c4ccccc4)nn3)ccc2c1 | / | / | -1 | 2 | 1 | / | / | / | /
c1ccc2sc(-n3cc(C4CCCCC4)nn3)nc2c1 | 6 | 9.2* | 1.3* | 6.6* | 26* | 15* | 8.7* | 25* | 1 | LXR ag=1;hcDAF12 ag=5.9*
CC(=O)N1C[C@H]2CON(C)[C@H]2C[C@H]1c1cccc(N2CCOCC2)c1 | -4 | 0 | -1 | -2 | 0 | / | / | / | /
SMILES | SMARCA2 act | DAX1 StAR inh | ssDAF-12 act | hcDAF-12 act | hgDAF-12 ag | DAX1 conf | SF1 mutant ctr | hgDAF12 conf | LXR ag 2 | others
O=C(O)C1CC(c2ccccc2)=NO1 (stereo unspecified) | -2 | 0 | -1 | -1 | 0 | / | / | / | /
CCNC(=O)C1(C)CCCN1C(=O)c1ccc(-c2ccccc2)cc1 (stereo unspecified) | 4 | 0 | -2 | -2 | 1 | / | / | / | /
Cc1ccc(OCc2nc3ccccc3[nH]2)cc1 | 14* | 4.2* | 0 | 6.0* | 16* | / | / | 13* | 1 | SMARCA2 conf=10*;GAL4-VP16 Luc=8.2*
Cc1ccc2nc(-c3cccc(Cl)c3)c(Cc3ccccc3C(F)(F)F)n2c1 | 4 | 3 | 0 | 5 | 9 | / | / | / | /
N#CC1=C(N)SC(N)=C(C#N)C1c1ccnc2ccccc12 | 2 | 0 | 0 | 3 | -1 | / | / | / | /
c1csc(-c2nnc(-c3ccc(N4CCOCC4)cc3)o2)c1 | 3 | 5.1* | 1 | 5.8* | 15* | 14* | 6.2* | 19* | 1

Screening data (PubChem BioAssay)
